Experimental data taken from the supplement of paper PMC11150407.
About 180 (8.6%) of roughly 2,100 compounds showed an effect of 50% or more. The list comes from a sample in which strong results are over-represented; it also holds similar structures and randomly drawn compounds.

Test system: MOLM1 and UCSD/AML1 (averaged)
Assay: cell viability relative to DMSO control (POC); higher = less growth inhibition
Details: 1 µM; 72 h
Protocol: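 Primary viability screen in the 3q26 EVI1-high AML cell lines MOLM1 and UCSD/AML1 (1.5e3 cells/well, 384-well), compounds at 1 uM for 72 h. ATP CellTiter-Glo read-out given as percent of viable cells over DMSO control (POC), averaged over duplicates. DMSO was the negative control and 5 uM etoposide the positive control. This mapping covers the MicroSource Spectrum and Selleck anticancer libraries (drug names).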

SMILES | cell viability [%]
O=C(O)COc1cc(Cl)c(Cl)cc1Cl | 98.7
CC(=O)[C@H]1CC[C@H]2[C@@H]3CC[C@H]4C[C@H](O)CC[C@]4(C)[C@H]3CC[C@]12C | 87.7
CC(C)C[C@H](CN)CC(=O)O | 67.7
COc1cc(OC)c2c(c1)O[C@H](c1ccc(OC)c(OC)c1)[C@@H](O)C2 | 100
CO[C@H]1C[C@H](O[C@H]2CC[C@]3(C=O)[C@H]4CC[C@]5(C)[C@@H](C6=CC(=O)OC6)CC[C@]5(O)[C@@H]4CC[C@]3(O)C2)O[C@H](C)[C@H]1O | 3.81
CC(C)=CCC[C@]1(C)C=Cc2c(O)c3c(c(CC=C(C)C)c2O1)O[C@]12C(=C[C@@H]4C[C@H]1C(C)(C)O[C@@]2(C/C=C(/C)C(N)=O)C4=O)C3=O | 13.2
CN(CC[C@H](N)CC(=O)N[C@H]1C=C[C@H](n2ccc(N)nc2=O)O[C@@H]1C(=O)O)C(=N)N | 114
CC(C)=CCC[C@]1(C)C=Cc2c(O)c3c(c(CC=C(C)C)c2O1)O[C@]12C(=C[C@@H]4C[C@H]1C(C)(C)O[C@@]2(C/C=C(/C)C(=O)O)C4=O)C3=O | 1.06
CC(=O)O[C@H]1CC[C@@]2(C)[C@H](CC[C@@H]3[C@@H]2CC[C@]2(C)[C@@H](C4=CC(=O)OC4)[C@@H](OC(C)=O)C[C@]32O)C1 | 2.29
COc1cc([C@@H]2c3cc4c(cc3[C@H](OC(C)=O)[C@H]3COC(=O)[C@@H]23)OCO4)cc(OC)c1OC | 34.9
N[C@@H]1C[C@H]1c1ccccc1.N[C@H]1C[C@@H]1c1ccccc1 | 93.1
C/C=C(\C)C(=O)O[C@H]1C[C@@H](OC(C)=O)[C@@]2(C(=O)OC)CO[C@H]3[C@@H](O)[C@@](C)([C@]45O[C@@]4(C)[C@H]4C[C@@H]5O[C@@H]5OC=C[C@@]54O)[C@H]4[C@]1(CO[C@]4(O)C(=O)OC)[C@@H]32 | 97.3
Cc1c(O)c(O)cc2c1CC=C1[C@@]2(C)CC[C@@]2(C)[C@@H]3C[C@](C)(C(=O)O)CC[C@]3(C)CC[C@]12C | 11.5
Oc1cc(Cl)ccc1Oc1ccc(Cl)cc1Cl | 95.1
COc1cc2c(cc1-c1cc3cc4ccoc4cc3oc1=O)OCO2 | 99.4
COc1cc([C@@H]2c3cc4c(cc3[C@H](OC(C)=O)[C@H]3COC(=O)[C@H]23)OCO4)cc(OC)c1OC | 6.04
CC1(C)C2C[C@@H](O)[C@]3(C)C(CC[C@@]4(C)[C@H](c5ccoc5)OC(=O)[C@H]5O[C@]543)[C@@]2(C)[C@@H](O)C[C@H]1O (stereo not given in full) | 106
C[C@H](N)[C@H](O)c1ccc(O)c(O)c1 | 105
CC(C)CCCC1(C)C=Cc2c(O)c3c(c(CCC(C)C)c2O1)OC12C(CC4CC1C(C)(C)OC2(CCC(C)C(=O)O)C4O)C3=O (stereo not given) | 106
COP(=S)(OC)Oc1ccc(Sc2ccc(OP(=S)(OC)OC)cc2)cc1 | 101
Nc1ncn[nH]1 | 109
C[C@@H](N)[C@@H](O)c1ccccc1 | 106
O=C([O-])c1ccccc1-c1c2cc(Br)c(=O)cc-2oc2[c]([Hg+])c([O-])c(Br)cc12.[Na+].[Na+].[OH-] | 87.1
CC(C)=CCCC1(C)C=Cc2c(O)c3c(c(CC=C(C)C)c2O1)OC12C(=CC4CC1C(C)(C)OC2(C/C=C(/C)C(=O)O)C4O)C3=O (stereo not given) | 99.7
CNC(=O)Oc1ccc2c(c1)[C@]1(C)CCN(C)[C@@H]1N2C | 106

SMILES | cell viability [%]
C=C[C@H]1CN2CC[C@H]1C[C@H]2[C@H](O)c1ccnc2ccccc12 | 105
CC(C)c1cc2c(c(O)c1O)[C@@]1(C(=O)O)CCCC(C)(C)[C@@H]1CC2 | 107
CCC12C=CCN3CC[C@@]4(c5ccc(OC)cc5N(C)[C@H]4[C@@](O)(C(=O)OC)[C@@H]1OC(C)=O)[C@@H]32 (stereo not given in full) | 94
CNC1CC(N)C(O)C(OC2OC(CO)C(O)C3OC4(OC(C(N)CO)C(O)C(O)C4O)OC23)C1O (stereo not given) | 103
CC(=O)O[C@H]1C[C@H](O[C@H]2[C@@H](O)C[C@H](O[C@H]3[C@@H](O)C[C@H](O[C@H]4CC[C@@]5(C)[C@H](CC[C@@H]6[C@@H]5C[C@@H](O)[C@]5(C)[C@@H](C7=CC(=O)OC7)CC[C@]65O)C4)O[C@@H]3C)O[C@@H]2C)O[C@H](C)[C@H]1O[C@@H]1O[C@H](CO)[C@@H](O)[C@H](O)[C@H]1O | 3.89
CNC(=O)Oc1cccc2c1OC(C)(C)C2 | 85.3
CC[C@@]1(O)C[C@H](O)c2c(cc3c(c2O)C(=O)c2c(O)ccc(O)c2C3=O)[C@H]1C(=O)OC | 99.6
COc1cc2c(cc1OC)[C@@H]1C(=O)c3ccc4c(c3O[C@@H]1CO2)CC(C(C)C)O4 (stereo not given in full) | 77.8
OC[C@@H]1CCCN2CCCC[C@H]12 | 83
O=C(NC(=O)c1ccccc1Cl)Nc1ccc(OC(F)(F)F)cc1 | 113
Cc1ncc(CNC(=O)N(CCCl)N=O)c(N)n1 | 111
O=P1(NCCCl)OCCCN1CCCl (stereo not given) | 105
c1cc2c(cc1[C@H]1OC[C@H]3[C@@H]1CO[C@H]3c1ccc3c(c1)OCO3)OCO2 | 84.6
COc1cc2c(c(OC)c1OC)-c1ccc(OC)c(=O)cc1[C@@H](NC(C)=O)CC2 | 6.75
CC(C)N(CCC(C(N)=O)(c1ccccc1)c1ccccn1)C(C)C (stereo not given) | 113
C=C(C)[C@H]1Cc2c(ccc3c2O[C@@H]2COc4cc(OC)c(OC)cc4[C@@H]2C3=O)O1 | 26.4
COP(N)(=O)SC (stereo not given) | 111
CN1C[C@H](C(=O)N[C@]2(C)O[C@@]3(O)[C@@H]4CCCN4C(=O)[C@H](Cc4ccccc4)N3C2=O)C[C@@H]2c3cccc4[nH]cc(c34)C[C@H]21 | 112
CC[C@@]1(O)C[C@H](O[C@H]2C[C@H](N(C)C)[C@H](O)[C@H](C)O2)c2c(cc3c(c2O)C(=O)c2c(O)cccc2C3=O)[C@H]1C(=O)OC | 38.5
CC(=O)O[C@@H]1C[C@H]2C(C)(C)C(=O)C=C[C@]2(C)[C@H]2CC[C@]3(C)C(=CC(=O)O[C@H]3c3ccoc3)[C@@]21C | 75.1
C[C@@H]1O[C@@H](O[C@H]2CC[C@]3(C=O)[C@H]4CC[C@]5(C)[C@@H](C6=CC(=O)OC6)CC[C@]5(O)[C@@H]4CC[C@]3(O)C2)[C@H](O)[C@H](O)[C@H]1O | 1.83
O=P1(NCCCl)OCCCN1CCCl (stereo not given) [Ifosfamide] | 105
C[C@@H]1O[C@@H](O[C@@H]2C=C3CC[C@@H]4[C@H](CC[C@]5(C)[C@@H](c6ccc(=O)oc6)CC[C@]45O)[C@@]3(C)CC2)[C@H](O)[C@H](O)[C@H]1O | 2.01
O=C(O)CC[N+](=O)[O-] [BOVINOCIDIN (3-nitropropionic acid)] | 94.6
Cc1[nH]c2ccccc2c1CN(C)C | 109
